Compounds with a hit are over-represented: about 0.97% of the library has one in this group of screens.
PI4K2A inh: inhibitors of human PI4K2A; purified PI4K2A, ADP-Glo luminescence, 1 h; hits give low values; hit rate 0.13% among 420,000; activity change, negative = inhibition, % at 76.9 µM; Q9BTU6; AID 1346378; in the data active = activity change below about -50%; inconclusive = mostly about -30% to -49%;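 note: -100% = wells without enzyme as full effect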
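ADP-Glo luminescence measured ADP generated by PI4K2A enzyme (4 ug/mL before mixing) with 1.2 mM PI substrate (pre-mix) and 300 microM ATP (pre-mix). Tris pH7.5 buffer with MgCl2, Triton X-100; 1 h reaction at ambient temperature.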
CCT modulator: modulators of cytosolic chaperonin (CCT/TRiC) activity; hit rate 0.3% among 360,000; purified chaperonin ATPase assay, HTRF ADP detection, 30 min; activity change, % (test concentration not listed), hits read low; in the data active = activity change below about -30%
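Enzyme 40 or 20 nM (batch-dependent) in Tris pH 7.4/KCl/MgCl2/DTT; cpd 76 uM single point; ATP 10 uM; 30 min 37 °C; Transcreener ADP HTRF detection, 30 min RT; ratio 665/615.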
CtBP-E1A blk: blocks the CtBP interaction with E1A | AID 651724 | activity change, % (test concentration not listed) | hit rate 0.49% among 340,000 | AlphaScreen GST-E1A/His-CtBP binding, 1536-well; hits give low values
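Protein mix (5X: 125 nM each GST-E1A, His-CtBP) was incubated with pinned compound 2 h at 37 deg C in dark, in 50 mM Tris pH 8.0 buffer with 300 mM NaCl. Glutathione donor and nickel acceptor beads followed; AlphaScreen signal read after 1 h.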
Six1-Eya2 inh: Six1/Eya2 interaction inhibition; Q15475+O00167; AlphaScreen GST-Six1/His-Eya2 binding, biochemical; hits give low values; activity change, % (test concentration not listed); hit rate 0.56% among 360,000
Target sequence (O00167 whole entry, looked up): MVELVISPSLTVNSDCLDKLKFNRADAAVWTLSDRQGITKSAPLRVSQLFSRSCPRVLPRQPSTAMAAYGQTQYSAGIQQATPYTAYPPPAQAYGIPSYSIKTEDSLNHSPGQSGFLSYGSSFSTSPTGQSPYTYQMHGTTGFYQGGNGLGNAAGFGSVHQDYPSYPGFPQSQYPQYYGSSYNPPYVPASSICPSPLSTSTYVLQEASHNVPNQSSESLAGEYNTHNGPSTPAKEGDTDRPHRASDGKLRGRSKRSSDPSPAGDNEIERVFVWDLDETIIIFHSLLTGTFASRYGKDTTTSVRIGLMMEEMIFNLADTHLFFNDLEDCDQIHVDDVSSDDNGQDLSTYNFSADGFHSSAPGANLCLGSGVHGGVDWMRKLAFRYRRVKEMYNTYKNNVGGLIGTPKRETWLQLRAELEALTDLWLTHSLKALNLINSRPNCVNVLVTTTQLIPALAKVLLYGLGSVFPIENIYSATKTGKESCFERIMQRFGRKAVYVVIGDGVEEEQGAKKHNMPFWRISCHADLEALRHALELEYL
Target sequence (Q15475 whole entry, looked up): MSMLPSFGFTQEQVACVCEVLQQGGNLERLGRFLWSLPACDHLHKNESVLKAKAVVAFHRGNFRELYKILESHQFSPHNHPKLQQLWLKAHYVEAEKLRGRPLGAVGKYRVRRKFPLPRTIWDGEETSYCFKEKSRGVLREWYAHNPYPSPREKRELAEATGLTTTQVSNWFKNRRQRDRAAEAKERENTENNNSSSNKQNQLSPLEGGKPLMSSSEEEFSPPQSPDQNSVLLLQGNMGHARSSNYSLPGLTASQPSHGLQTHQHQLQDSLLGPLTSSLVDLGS
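Six1/Eya2 binding was read as AlphaScreen signal after compounds were pinned into GST-Six1 plus His-tagged Eya2 (5X stock 250/500 nM) in pH 8.0 Tris/NaCl/TCEP buffer, beads added, then incubated 1 h, 37 C, dark.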
Eya2 phos inh: inhibitors of human Eya2 phosphatase activity; O00167; recombinant Eya2, OMFP fluorescence dephosphorylation (OMFP is methylfluorescein phosphate); Potency, µM (top dose mostly 76.9 µM), without a hit: top-dose activity, negative = inhibition, usual class: inhibitors; hit rate 0.006% among 330,000; active = well fitted inhibition curve with a large enough effect; inconclusive = small, poorly fitted or top-dose-only effect, or effect the other way; note: potency is the fitted concentration of half-maximal effect
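Eya2 (0.2 uM) preincubated 10 min at ambient with compound, then OMFP substrate added at 50 uM; 10 min reaction in 50 mM HEPES pH 7.5, 50 mM NaCl, 5 uM MgCl2, 0.05% BSA, 1 mM DTT. Fluorescence read at Ex 485/Em 525 nm.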
The depositor's hits bear a star; ? = inconclusive; . = no result shown. Cut-off read from the data, not from the text of the source, unless noted: active = activity change below about -65%; inconclusive = mostly about -30% to -63%; inactive = weaker than that. Unless noted, % is set by controls: 0 for no effect and ±100 for the full control effect.

SMILES	PI4K2A inh	CCT modulator	CtBP-E1A blk	Six1-Eya2 inh	Eya2 phos inh
CCc1cc(=O)oc2cc(C)c(CN3CCCC(C)C3)c(O)c12 (configuration not stated)	-50.9*	-3.1	2.4	-23.8	-25.9%
CCN(CC)c1ccc(NC(=O)c2cccn2-c2nnc(N3CCCCC3)s2)c(C)c1	1.9	.	.	.	.
O=C(CSc1cn(CCNC(=O)c2c(F)cccc2F)c2ccccc12)Nc1ccc(F)cc1	-2.6	.	.	.	.
Cc1ccc(-c2nc(-c3cccnc3)no2)cc1	-9.6	1.0	6.2	6.6	.
Cc1cc(C)cc(NC(=O)CSc2oc(-c3ccco3)nc2S(=O)(=O)c2ccc(Cl)cc2)c1	3.8	.	.	.	.
Oc1c(Br)cc(Br)cc1/C=N/NC(=S)N[C@H]1CC2C=CC1C2 (some centres not stated)	-0.3	-1.9	-24.6	-22.6	0.9%
Oc1cccc2ccc(Nc3ccccn3)nc12	-2.1	-2.7	-100.0*	-90.8*	19.6%
CCC(=O)Oc1ccc(-c2cnc3ccccc3n2)cc1	-65.1*	-0.5	-4.5	-2.6	?
CCc1ccccc1NC(=O)c1cnc2sc(N3CCCC3)nn2c1=O	0.8	.	.	.	.
Cc1ccc(Nc2cc(C)nn2-c2nc(C)cc(=O)[nH]2)cc1	?	-0.8	-81.4*	-81.9*	-2.1%
COCCCNC(=O)Cn1nc(Cc2ccncc2)c2ccccc2c1=O	3.7	.	.	.	.
O=[N+]([O-])c1ccc(Sc2cccc[n+]2[O-])c2nonc12	?	-0.7	-68.2*	-68.2*	-1.5%
COc1ccccc1-c1nc(SCC(=O)Nc2ccccc2F)n[nH]1	2.5	-2.3	2.8	2.0	-9.9%
CC(=NNC(=O)c1ccncc1)c1ccc(O)cc1O	-1.2	-2.6	-75.8*	?	.
CC1(CCc2ccccc2)NC(=O)N(CC(=O)Nc2c(F)cccc2F)C1=O (configuration not stated)	3.5	-50.8*	7.0	1.7	-38.4%
CCOC(=O)c1ccc(Nc2cnc3ccccc3n2)cc1	-1.7	-5.6	7.9	17.6	-1.5%
CCOC(=O)c1c(C)oc2nc(C)nc(Nc3ccc(C)c(Cl)c3)c12	1.1	.	.	.	.
CCOC(=O)Cn1nnnc1CN(Cc1cccs1)Cc1cc2cc(C)ccc2[nH]c1=O	2.3	-30.9*	-9.4	-1.5	-1.8%
O=C(O)c1cnc2ccccc2n1	6.5	2.0	21.9	16.1	2.0%
Cc1cc(C(=O)c2ccccc2)cc(C)c1O	25.1	-0.7	-23.1	-86.1*	.
CCCC(NC(=O)CCc1c(C)c2cc3c(-c4ccccc4)coc3cc2oc1=O)C(=O)O (configuration not stated)	-1.9	-3.6	-67.8*	-17.1	-11.7%
Cc1cc(C)c2c(CC(=O)N(Cc3ccccc3)C3CCS(=O)(=O)C3)coc2c1 (configuration not stated)	-2.7	.	.	.	.
CCCCCNC(=O)CCn1c(=O)[nH]c2ccccc2c1=O	0.8	.	.	.	.
COc1ccccc1NC(=O)CSc1n[nH]c(-c2ccccn2)n1	-16.7	-3.4	-89.6*	-95.1*	13.3%
COc1ccc(S(=O)(=O)N2N=C(c3ccc(NS(C)(=O)=O)cc3)CC2c2ccco2)cc1 (configuration not stated)	-2.5	-1.5	0.5	-0.6	1.3%
SMILES	PI4K2A inh	CCT modulator	CtBP-E1A blk	Six1-Eya2 inh	Eya2 phos inh
Cc1ccc(C(=O)O)cc1NC(=O)C1=CSCCO1	-3.2	-63.0*	.	19.1	-0.2%
FC(F)(F)c1ccc(N/N=C/c2cccnc2)nc1	1.6	2.3	2.8	6.0	6.8%
COc1ccc(S(=O)(=O)NNC(=O)C(=O)NNc2ccccn2)cc1	13.3	-2.3	?	-90.8*	-22.8%
CCOC(=O)Cc1nnc(NC(=O)C(CC)Sc2nnc3c4ccccc4n(C)c3n2)s1 (configuration not stated)	1.9	-7.5	-71.0*	?	-25.4%
Cc1ccc(C)c(NC(=O)C(c2ccccc2)N2Cc3ccccc3C2=O)c1 (configuration not stated)	-3.1	.	.	.	.
COc1cc(NC(=O)CN(C)S(=O)(=O)c2ccc3[nH]c4c(c3c2)CCCC4)cc(OC)c1OC	0.8	.	.	.	.
COc1cc(-c2nnc(SCC(=O)Nc3ccc4c(c3)OCCO4)o2)cc(OC)c1OC	-55.5*	-1.8	2.7	-1.8	-3.1%
Cc1ccc(C(=O)NC(=S)c2c(C)cc3ccccn23)cc1	-2.1	1.7	-21.5	-75.9*	.
COc1ccc(/C=C/c2nc(C#N)c(N3CCCCC3)o2)cc1OC	-5.8	.	.	.	.
O=C(O)c1cc2c(cn1)[nH]c1ccccc12	-26.6	-1.1	-93.3*	-78.6*	?
CN(CCC#N)C(=O)COC(=O)c1c2c(nc3ccccc13)/C(=C/c1ccco1)CC2	-52.7*	-5.9	-12.6	?	5.9%
CCC(NS(=O)(=O)c1cnn(CC)c1)c1ccccc1 (configuration not stated)	-0.3	-3.1	.	3.0	-7.8%
Cc1c(CCC(=O)O)c(=O)oc2c(C)c3occ(-c4ccc(Cl)cc4)c3cc12	2.7	-0.9	-80.6*	-86.3*	-5.2%
C=CS(=O)(=O)c1ccc(Oc2ccc(S(=O)(=O)C=C)cc2)cc1	-11.0	-44.9*	5.9	-0.1	6.3%
Cc1cccc(NC(=O)c2nc(S(C)(=O)=O)ncc2Cl)c1	4.1	.	.	.	.
Nc1ccn(C2CO[C@H](CO)O2)c(=O)n1 (some centres not stated)	3.5	.	.	.	.
COc1cc(C(=O)Nc2cccc(-c3nnc(-c4ccco4)o3)c2)ccc1OC(C)=O	-0.3	0.4	?	-86.4*	-14.3%
O=C(CCCCCn1c(=S)[nH]c2ccc(N3CCOCC3)cc2c1=O)NCc1ccc2c(c1)OCO2	0.6	-57.0*	3.6	0.0	7.1%
CC(=O)Nc1ccc(C(=O)N/N=C/c2cc(Br)cc(Br)c2O)cc1	-7.5	-0.4	?	-65.0*	-0.2%
Oc1c(Cl)c(Cl)c2ncccc2c1Cl	1.0	0.9	-0.5	-14.1	.
CCCCc1cc(=O)oc2cc(C)c(CN3CCCC3)c(O)c12	-17.3	1.7	-1.8	-17.3	-1.4%
Cc1ncc(CO)c(/C=N/NC(=S)Nc2ccc(F)cc2)c1O	6.3	0.3	-85.7*	-90.5*	-3.0%
COc1ccc(C(=S)N2CCOCC2)cc1OC(=O)c1cc(OC)c(OC)c(OC)c1	1.8	0.0	-13.8	-9.5	-4.0%
Cc1ccc(C)c(N2CCN(C(=O)c3cc4cc5ccc(C)cc5nc4s3)CC2)c1	-0.3	.	.	.	.
Clc1cc2cccnc2c2ncccc12	-4.1	0.3	-96.0*	-67.2*	3.1%
O=C(O)c1ccc(OCCN2CCCCC2)cc1	-1.7	.	.	.	.
CCn1c(CCC(N)=O)nnc1SCC(=O)c1cc(C)n(C2CC2)c1C	-53.0*	-1.6	.	-5.4	2.5%
CN1C(CSCC(F)(F)F)Nc2cc(Cl)c(S(N)(=O)=O)cc2S1(=O)=O (configuration not stated)	0.4	.	.	.	.
Nc1cc(C(F)(F)F)ccc1S	-10.4	.	.	.	.

Assay outcomes from PubChem.
